From PubChem BioAssay (NCI)
“And” between values parts separate entries of the source, which are not always exact repeats. Identical values can stand only once. The panel holds about 83,000 compounds, 20% with a hit somewhere; the sample as a whole holds those more often.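 The endpoint reported here, percent growth, reads 100 for growth as untreated, 0 for no net growth and -100 for all cells dead.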 Unmarked numbers belong to inactive results. The source made the active and inactive calls. Rule for the calls: active = growth percent below 10; inactive = the rest.

Tests used:
Experiment in all cases: NCI-60 one-dose screen, 48 h (100 = growth as untreated, 0 = no growth, -100 = all killed)
Settings in all cases: 10 µM unless noted
SK-MEL-2 melanoma = test system: SK-MEL-2 melanoma
EKVX NSCLC = test system: EKVX NSCLC
SN12C renal = test system: SN12C renal
UO-31 renal = test system: UO-31 renal
ACHN renal = test system: ACHN renal
CAKI-1 renal = test system: CAKI-1 renal
A498 renal = test system: A498 renal
HL-60(TB) leukemia = test system: HL-60(TB) leukemia
CCRF-CEM leukemia = test system: CCRF-CEM leukemia
MOLT-4 leukemia = test system: MOLT-4 leukemia
SR leukemia = test system: SR leukemia
RPMI-8226 leukemia = test system: RPMI-8226 leukemia
OVCAR-8 ovarian = test system: OVCAR-8 ovarian
OVCAR-5 ovarian = test system: OVCAR-5 ovarian
OVCAR-4 ovarian = test system: OVCAR-4 ovarian
SK-OV-3 ovarian = test system: SK-OV-3 ovarian
IGROV1 ovarian = test system: IGROV1 ovarian
OVCAR-3 ovarian = test system: OVCAR-3 ovarian
HS 578T breast = test system: HS 578T breast
TK-10 renal = test system: TK-10 renal

Structure (SMILES) | growth (SK-MEL-2 melanoma) | growth (EKVX NSCLC) | growth (SN12C renal) | growth (UO-31 renal) | growth (ACHN renal) | growth (CAKI-1 renal) | growth (A498 renal) | growth (HL-60(TB) leukemia) | growth (CCRF-CEM leukemia) | growth (MOLT-4 leukemia) | growth (SR leukemia) | growth (RPMI-8226 leukemia) | growth (OVCAR-8 ovarian) | growth (OVCAR-5 ovarian) | growth (OVCAR-4 ovarian) | growth (SK-OV-3 ovarian) | growth (IGROV1 ovarian) | growth (OVCAR-3 ovarian) | growth (HS 578T breast) | growth (TK-10 renal)
Cc1ccc(P(=O)(O)O)cc1 | 109% | 100% | 97.7% | 96.6% | 109% | 97.2% | 115% | 107% | 114% | 116% | 97.9% | 112% | 110% | 114% | 101% | 128% | 111% | 118% | 97.7% | 
C[C@@H]1C/C=C\C(=O)O[C@H](/C=C/C#C/C=C/C(C)(C)[C@@H](O)c2cccc(O)c2Br)[C@@H](C)/C=C/[C@H](C)C[C@H](OC(N)=O)C1 | 15.1% | 22% | 36.4% | 3.1% (active) |  | 6.13% (active) | 41% |  | 25.7% | 19.7% | 5.45% (active) | 11.3% | 20.3% | 46.8% | 50.3% | 55.9% |  | 41.5% |  | 43.5%
CN1CCN(c2ccc(Cl)cc2)CC1 | 18.1% | 107% | 90.7% | 86.1% | -11.9% (active) | 24.1% | 97% | 48.7% | 87.3% | 75.6% | 56.2% | 110% | 72.5% | 80.5% | 98.6% | 103% |  | 125% | 101% | 
CC(C)COC(=O)Cc1ccccc1 | 113% | 109% | 94.2% | 102% |  | 101% | 81.1% | 109% | 95.3% | 103% | 100% |  | 110% | 106% | 105% | 105% | 109% | 111% | 102% | 95.3%
Cc1nc2ccccc2c(=O)n1-c1ccccc1F | 105% | 89.3% | 95% | 88.1% |  | 96.4% | 84.5% | 89.3% | 99.1% | 96.9% | 108% | 102% | 93.2% | 102% | 99.3% |  | 111% | 107% |  | 98%
O=C=Nc1ccc(Br)cc1 | 109% | 102% | 111% | 102% | 114% | 104% | 94.2% | 96.4% | 103% | 111% | 98.5% | 98.9% | 107% | 109% | 98.5% | 99.1% | 112% | 105% | 106% | 
CN(C)C(=S)SSC(=S)N(C)C | 109% and 108% | 69.4% and 92.7% | 106% and 94.8% | 79.1% and 80.5% | 100% | 90.9% | 95.1% | 113% | 68% and 91.5% | 92.3% |  | 85.6% and 70% | 95.4% and 104% | 97.4% and 110% | 107% and 106% |  | 99.1% | 88.5% and 112% | 101% and 112% | 
Oc1ccccc1C=NCCN=Cc1ccccc1O.[Fe] | 92.4% | 110% | 52% | 72.3% | 92.3% | 98.1% | 65.5% | 44.5% | -32.9% (active) | 30.7% | 73.2% | 88.6% | 84.7% | 118% | 117% | 101% | 71.2% | 112% | 77.3% | 
CCC1CCC(=O)O1 (centres undefined) | 94.8% and 114% | 111% | 108% and 109% | 85.5% and 95% |  | 104% | 96.5% and 98.6% | 78% and 109% | 116% | 98.3% and 116% |  | 104% and 114% | 109% and 118% | 106% and 111% | 96.6% and 112% |  | 105% and 110% | 108% and 110% | 106% and 108% | 105% and 109%
CCN(CC)CCn1c(=O)n(C)c2ccccc21 | 109% | 114% | 108% | 92.5% |  | 102% | 104% | 107% | 103% | 104% | 99.3% | 113% |  | 117% | 109% | 106% |  | 106% | 95.5% | 111%
O=S1(=O)OCCO1 | 113% | 100% | 93.3% |  |  | 89.5% | 99% | 98.6% |  | 114% |  | 104% | 102% | 96.3% | 99.4% | 117% |  | 106% | 95.1% | 98.5%
O=[N+]([O-])c1c(Cl)cc(Cl)c([N+](=O)[O-])c1Cl | 112% |  | 108% | 151% | 103% |  | 111% | 85.2% | 53.5% | 80.8% | 69% | 90.2% | 94.7% | 115% | 112% |  | 100% | 78.3% | 109% | 112%
O=C1NC(=O)C(=C/C=C/c2ccccc2)C(=O)N1 | 74.2% | 84.1% | -10.6% (active) | -64.3% (active) |  | -12.7% (active) | 106% |  | -7.03% (active) | 4.09% (active) |  | -20.4% (active) | -3.62% (active) | 37% | 26.8% | 62.9% | 7.61% (active) | 11.8% | 39.4% | 
CC1=C(C)C(=O)O[C@@H]([C@](C)(O)[C@]2(O)CC[C@@]3(O)[C@@H]4C[C@H]5O[C@]56CC=CC(=O)[C@]6(C)[C@H]4CC[C@]23C)C1 | -24.6% (active) |  | 3.65% (active) | -24.3% (active) |  | -49% (active) | -59.9% (active) | -36.9% (active) | -8.66% (active) | -12.7% (active) | -23.5% (active) |  |  |  | 7.99% (active) |  | -36.7% (active) | -59.6% (active) | 9.59% (active) | -48% (active)
OCCNC1CCCCC1 | 104% | 97.9% | 100% |  | 102% | 102% | 93.4% | 100% | 103% | 89.2% | 94.2% |  | 112% | 98% | 111% | 105% | 111% | 112% | 108% | 106%
CCC(=O)C(CC(C)[N+](C)(C)C)(c1ccccc1)c1ccccc1 (centres undefined) | 104% |  | 98.2% | 95.9% | 102% | 95.4% | 111% | 109% | 114% | 104% | 101% | 109% |  | 96.8% | 110% | 96.6% | 101% | 70.6% |  | 98.1%
